Source: PubChem BioAssay (NCI)
This is part of a sample that, as a whole, favours compounds with a hit. Of some 83,000 tested, about 20% had one in any assay.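 Treatment: one concentration, 48 hours, 96-well format. Scoring: percent growth, with anything below 10 considered active.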

Tests used:
Test in all cases: NCI-60 one-dose screen, 48 h (100 = growth as untreated, 0 = no growth, -100 = all killed)
Conditions in all cases: 10 µM unless noted
[1] = test system: NCI-H23 lung
[2] = test system: NCI-H226 lung
[3] = test system: NCI-H322M lung
[4] = test system: HOP-62 NSCLC
[5] = test system: NCI-H460 lung
[6] = test system: HOP-92 NSCLC
[7] = test system: NCI-H522 lung
[8] = test system: A549/ATCC NSCLC
[9] = test system: 786-0 renal
[10] = test system: COLO 205 colon
[11] = test system: DU-145 prostate
[12] = test system: K-562 leukemia
[13] = test system: MALME-3M melanoma
[14] = test system: MDA-MB-231 breast
[15] = test system: RXF 393 renal
[16] = test system: SF-268 CNS
[17] = test system: SF-295 CNS
[18] = test system: SF-539 CNS
[19] = test system: UACC-257 melanoma
[20] = test system: M14 melanoma

Measured: growth

O=C(NCc1ccco1)Nc1cccc2c(NC(=O)NCc3ccco3)cccc12
inactive: [1] 75.5% [100 µM] | [2] 112% [100 µM] | [3] 120% [100 µM] | [4] 104% [100 µM] | [5] 111% [100 µM] | [6] 124% [100 µM] | [7] 36.5% [100 µM] | [8] 108% [100 µM] | [9] 104% [100 µM] | [10] 71.4% [100 µM] | [11] 53% [100 µM] | [12] 32.9% [100 µM] | [13] 111% [100 µM] | [14] 97.9% [100 µM] | [15] 117% [100 µM] | [16] 96.3% [100 µM] | [17] 84.1% [100 µM] | [18] 30.2% [100 µM] | [19] 112% [100 µM] | [20] 66.3% [100 µM]

Cc1ccc(C2CCCCC2)cc1Br
inactive: [1] 105% | [2] 97.7% | [3] 99.2% | [4] 91.3% | [5] 108% | [6] 95% | [7] 91.3% | [8] 89.4% | [9] 96.4% | [10] 101% | [11] 105% | [12] 100% | [13] 100% | [14] 97.4% | [15] 105% | [16] 99.5% | [17] 95.5% | [18] 101% | [19] 88.8% | [20] 98.6%

COc1cc(C(=O)O)c(O)c(C(C)(C)C)c1
inactive: [1] 102% | [2] 102% | [3] 107% | [4] 104% | [5] 105% | [6] 88.2% | [7] 106% | [8] 102% | [9] 101% | [10] 107% | [11] 106% | [12] 101% | [13] 102% | [14] 103% | [15] 117% | [16] 105% | [17] 102% | [18] 102% | [19] 97.9% | [20] 105%

CCOC(=O)C(CCC#N)(CCC#N)C(=O)OCC
inactive: [1] 96.6% | [2] 98.4% | [3] 113% | [4] 102% | [5] 103% | [6] 84% | [7] 117% | [8] 102% | [9] 98.4% | [10] 102% | [11] 110% | [12] 115% | [13] 113% | [14] 105% | [15] 104% | [16] 99.2% | [17] 96.4% | [18] 103% | [19] 103% | [20] 89.2%

N#Cc1ccc2nc[nH]c2c1
inactive: [1] 99.1% | [2] 90.9% | [3] 108% | [4] 110% | [5] 107% | [6] 101% | [7] 102% | [8] 101% | [9] 106% | [10] 112% | [11] 101% | [12] 106% | [13] 102% | [14] 120% | [15] 109% | [16] 104% | [17] 107% | [18] 113% | [19] 97.9% | [20] 107%

CCOC(=O)c1ccc(C(C)(C)C)cc1
inactive: [1] 102% | [2] 101% | [3] 101% | [4] 107% | [5] 109% | [6] 117% | [7] 105% | [8] 102% | [9] 104% | [10] 108% | [11] 104% | [12] 94.5% | [13] 103% | [14] 114% | [15] 118% | [16] 98.9% | [17] 108% | [18] 110% | [19] 99.9% | [20] 104%

Clc1ccc(-c2noc(/C=C\c3ccccc3)n2)cc1
inactive: [1] 101% | [2] 93.1% | [3] 87.1% | [4] 106% | [5] 109% | [6] 99.3% | [7] 87% | [8] 87.9% | [9] 99.4% | [10] 105% | [11] 108% | [12] 94.6% | [13] 95% | [14] 109% | [15] 104% | [16] 106% | [17] 89.9% | [18] 101% | [19] 104% | [20] 101%

O=C(Nc1cccc(Cl)c1)c1ccc(Cl)cc1Cl
inactive: [1] 99.4% | [2] 94.7% | [3] 103% | [4] 92.3% | [5] 95.1% | [6] 95.7% | [7] 78.1% | [8] 81.1% | [9] 88.4% | [10] 101% | [11] 99.3% | [12] 90.9% | [13] 96.6% | [14] 97.9% | [15] 110% | [16] 96.2% | [17] 94.6% | [18] 103% | [19] 99.7% | [20] 93.7%
